This is a sample that favours compounds with a hit; in the whole collection about 3% have one here.
p53null 39C tox: qHTS Screen for Compounds that Selectively Target Cancer Cells with p53 Mutations: Cytotoxicity of p53 Null Cells at the Nonpermissive Temperature; H1299 p53-null (neo) cells, 39C, ATPlite viability, 24 h; Potency, µM (titrated, usually from 46.1 µM), for inactives: at the highest dose activity, negative = cell killing, most hits filed as cytotoxic; 55,000 compounds, 0.97% hits; AID 904, 2007;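 further: potency means the concentration at half of the fitted maximal effect; 0% = DMSO only and -100% = full killing by 100 µM tamoxifen; nearly all actives have a fitted effect of over 50% in size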
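ATP-luminescence viability readout (ATPlite, 20 min RT) after 24 hr compound treatment at 39C of H1299-neo or H1299-p53A138V cells; titration up to 46 uM; normalized to DMSO and 100 uM tamoxifen; Hill-fit AC50.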
mTORC1 inh: Acumen qHTS Assay for Inhibitors of the mTORC1 Signaling Pathway in MEF (Tsc2-/-, p53-/-) Cells: Sytravon. Tsc2-/- p53-/- MEF, phospho-rpS6 immunofluorescence/PI, 24 h. Potency, µM (titrated, usually from 38.3 µM), for inactives: at the highest dose activity change, negative = inhibition, hits mostly inhibitors. 44,000 compounds, 0.78% hits;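 further: potency means the concentration at half of the fitted maximal effect; plate controls were DMSO for no effect and rapamycin for full effect; nearly all actives have a fitted effect of over 50% in size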
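Read-out: phospho-S6 Alexa-488 intensity over PI intensity per well, scored as % active cells using thresholds from rapamycin (7.5 nM) and DMSO controls. Tsc2-/-, p53-/- MEFs exposed to compound for 24 h; PI cell count recorded as viability.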
S16 viability: Cell viability qHTS assay in S16 Pmp22-F2sN cells. S16 Pmp22-F2sN Schwann cells viability, CellTiter-Glo, 24 h. Potency, µM (series often up to 57.5 µM), without a hit: at the highest dose activity change, negative = cytotoxicity, hits mostly cytotoxic. 43,000 compounds, 0.48% hits. AID 1508642, 2021; further: potency means the concentration at half of the fitted maximal effect; on the % scale 0 is the no-effect control and ±100 the full control effect; nearly all actives have a fitted effect of over 65% in size
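Used to flag compounds lowering reporter output through toxicity, this quantitative HTS measures ATP-based CellTiter-Glo luminescence in S16 Pmp22-F2sN Schwann cells after 24 h compound exposure at 37C.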
p53null 32C tox: qHTS Screen for Compounds that Selectively Target Cancer Cells with p53 Mutations: Cytotoxicity of p53 Null Cells at the Permissive Temperature; 55,000 compounds, 0.62% hits; Potency, µM (doses to about 46.1 µM), inactives show at the top dose activity change, negative = cytotoxicity, actives largely listed as cytotoxic; H1299-neo p53 null cells, ATP luminescence, 24 h, 32C;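 further: potency means the concentration at half of the fitted maximal effect; 0% = DMSO only and -100% = full killing by 100 µM tamoxifen; nearly all actives have a fitted effect of over 55% in size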
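H1299-neo, 600 cells/well; overnight 37C; cpd up to 46 uM, 24 h at 32C; ATPlite luminescence after 20 min RT; normalized to DMSO (0%) and tamoxifen 100 uM (100% kill); Hill-fit AC50.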
SKOV3 invasion: Primary qHTS assay for Inhibitors of ovarian cancer metastasis using an organotypic tumor microenvironment (TME) model; 46,000 compounds, 0.1% hits; Potency, µM (titrated, usually from 45.8 µM), without a hit: top-dose activity change, negative = inhibition, actives largely listed as inhibitors; SKOV3ip1-GFP adhesion/invasion on 3D omental model, fluorescence;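 further: potency means the concentration at half of the fitted maximal effect; plate controls were DMSO wells for no effect and tomatine positive control wells for full effect; nearly all actives have a fitted effect of over 65% in size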
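qHTS, 4-pt dose (0.36-46 umol/L); SKOV3ip1-GFP, 1,200 cells/well, no FBS; primary omental fibroblast/mesothelial co-culture 48 h pre-grown; 2 h RT + 16 h 37 C; PBS wash, 4% PFA; GFP count 488/509 nm.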
PMP22 txn prim: Cell-based coincidence reporter assay to measure PMP22 gene transcription in S16 Pmp22-F2sN cells - Primary screen | 43,000 compounds, 2% hits | S16 Pmp22-F2sN Schwann cells (luciferase reporters placed in the Pmp22 gene), FLuc/NLuc coincidence luminescence, 24 h | Potency, µM (doses to about 57.5 µM), for the others: top-dose activity change, negative = inhibition, actives largely listed as inhibitors; active means clear falling dose curves in both reporters; inconclusive means both reporters move, but less clearly or upward; inactive means either reporter flat; the % is the NLuc reporter signal; further: potency means the concentration at half of the fitted maximal effect; on the % scale 0 is the no-effect control and ±100 the full control effect
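Luminescent read-out of sequential FLuc and NLuc signals from a reporter embedded in the Pmp22 3' UTR of S16 Schwann cells, taken after 24 h compound exposure at 37C; compounds reducing both signals score as inhibitors of expression.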
NLuc saturating: Biochemical NLuc saturation counterscreen for small molecule modulators of PMP22 gene expression - Nano-Glo assay; shares compounds with PMP22 txn prim; Secreted NLuc enzyme (filtered S16 cell medium), Nano-Glo luminescence; Potency, µM (titrated, usually from 57.5 µM), without a hit: at the top dose activity change, negative = inhibition, most hits filed as inhibitors; 690 compounds, 4% hits; AID 1508638, 2021; further: potency means the concentration at half of the fitted maximal effect; on the % scale 0 is the no-effect control and ±100 the full control effect
NLuc Km counter: Biochemical coelenterazine-based NLuc counterscreen for small molecule modulators of PMP22 gene expression - Km assay; shares compounds with PMP22 txn prim; secreted NLuc enzyme, coelenterazine luminescence, Km conditions; Potency, µM (series often up to 57.5 µM), inactives show at the top dose activity change, negative = inhibition, hits mostly inhibitors; 690 compounds, 5% hits; AID 1508639, 2021; further: potency means the concentration at half of the fitted maximal effect; on the % scale 0 is the no-effect control and ±100 the full control effect
FLuc counter: Biochemical FLuc counterscreen for small molecule modulators of PMP22 gene expression; shares compounds with PMP22 txn prim; purified P. pyralis FLuc, luminescence, 10 min; Potency, µM (top dose mostly 57.5 µM), for the others: at the highest dose activity, negative = inhibition, most hits filed as inhibitors; 690 tested, under 10 active; AID 1508640, 2021; further: % of control where 0% means no effect
Target sequence (P08659 whole entry, looked up): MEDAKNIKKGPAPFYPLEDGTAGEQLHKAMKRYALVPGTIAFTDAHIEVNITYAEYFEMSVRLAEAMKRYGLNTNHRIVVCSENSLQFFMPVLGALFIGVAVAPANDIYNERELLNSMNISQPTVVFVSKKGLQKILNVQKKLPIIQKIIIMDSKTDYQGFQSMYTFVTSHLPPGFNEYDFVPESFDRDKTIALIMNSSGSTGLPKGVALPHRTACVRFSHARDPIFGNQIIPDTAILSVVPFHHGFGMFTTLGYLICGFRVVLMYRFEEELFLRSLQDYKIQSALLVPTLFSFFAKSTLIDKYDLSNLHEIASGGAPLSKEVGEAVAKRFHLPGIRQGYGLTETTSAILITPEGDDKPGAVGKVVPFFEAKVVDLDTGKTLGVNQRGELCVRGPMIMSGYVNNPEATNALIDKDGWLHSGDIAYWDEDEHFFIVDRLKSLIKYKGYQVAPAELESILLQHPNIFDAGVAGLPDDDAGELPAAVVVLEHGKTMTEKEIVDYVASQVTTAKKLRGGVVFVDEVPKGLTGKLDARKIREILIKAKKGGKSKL
S16 F2sN tox cnf: Cell viability qHTS assay in S16 Pmp22-F2sN cells - Confirmatory screen; AID 1508641, 2021; 690 compounds, 7% hits; Potency, µM (doses to about 57.5 µM), for the others: at the highest dose activity change, negative = viability loss, most hits filed as cytotoxic; S16 Schwann cells viability, CellTiter-Glo ATP luminescence, 24 h; shares compounds with PMP22 txn prim; further: potency means the concentration at half of the fitted maximal effect; on the % scale 0 is the no-effect control and ±100 the full control effect
PMP22 txn conf: Cell-based coincidence reporter assay to measure PMP22 gene transcription in S16 Pmp22-F2sN cells - Confirmatory screen; 690 compounds, 22% hits; shares compounds with PMP22 txn prim; AID 1508646, 2021; Potency, µM (top dose mostly 57.5 µM), for the others: top-dose activity change, negative = inhibition, usual class: inhibitors; S16 Schwann cells Pmp22-F2sN, dual luciferase, 24 h; active means clear falling dose curves in both reporters; inconclusive means both reporters move, but less clearly or upward; inactive means either reporter flat; the % is the FLuc reporter signal; further: potency means the concentration at half of the fitted maximal effect
PMP22 HiBiT cnf: Cell-based HiBiT reporter assay to measure PMP22 protein expression in S16 Pmp22-HiBiT cells - Confirmatory screen; shares compounds with PMP22 txn prim; S16 Schwann cells Pmp22-HiBiT, luminescence, 48 h; Potency, µM (doses to about 27.9 µM), inactives show at the top dose activity change, negative = inhibition, most hits filed as inhibitors; 95 tested, under 10 active
Target sequence (P25094 whole entry, looked up): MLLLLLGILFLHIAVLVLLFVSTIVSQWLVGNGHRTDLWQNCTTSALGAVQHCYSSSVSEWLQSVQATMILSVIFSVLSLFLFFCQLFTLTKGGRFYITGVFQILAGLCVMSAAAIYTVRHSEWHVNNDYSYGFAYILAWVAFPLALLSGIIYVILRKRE
An asterisk follows results filed as active; i = inactive; ? = inconclusive; · = no result given; [ ] = another dose, or the depositor's remark. Unless noted, the call rests on the fitted dose curve; in most records, active means well fitted curve in the direction sought with a large enough effect; inconclusive means small, poorly fitted or top-dose-only effect, or another doubt; inactive means no such curve, though single readings can be large; an effect the other way counts as inactive or inconclusive.

SMILES	p53null 39C tox	mTORC1 inh	S16 viability	p53null 32C tox	SKOV3 invasion	PMP22 txn prim	NLuc saturating	NLuc Km counter	FLuc counter	S16 F2sN tox cnf	PMP22 txn conf	others
COc1ccc(Nc2c3c(nc4ccccc24)CCC3)cc1Cl	?	?	?	-1%	i	10µM*	-19%	-2%	3%	-24%	?
COc1cccc(NC(=O)N(Cc2cn(C)c3ccccc23)C2CCCCC2)c1	?	-2%	?	-1%	-2%	10µM*	?	?	-3%	2%	?
Cn1c(=O)c2cc(C(=O)NCCCN3CCN(c4ccc(F)cc4)CC3)sc2c2ccccc21	-26%	0%	2%	-2%	-5%	19µM*	?	-10%	5%	34µM*	?
CCOC(=O)N1CCN(Cc2nc3cc(NC(=O)C(C)C)ccc3n2C(C)C)CC1	-3%	?	?	4%	i	6.3µM*	-14%	4%	6%	4%	-18%
CCc1ccc(NC(=O)CC2C(=O)OCCN2CC)cc1 (configuration not stated)	·	?	?	·	i	15µM*	-17%	-17%	-19%	-27%	?
CCOC(=O)N1CCN(Cc2nc3cc(NC(=O)c4ccccc4[N+](=O)[O-])ccc3n2C(C)C)CC1	-4%	1%	?	-8%	?	11µM*	?	-4%	-5%	7%	-22%
Cn1c(=O)c2c(nc(NCc3ccccc3)n2Cc2ccc(Cl)c(Cl)c2)n(C)c1=O	-15%	-12%	-24%	?	-3%	14µM*	-9%	?	-2%	-25%	?
COc1ccc(/C=C/C(=O)Nc2ccc3nc(N4CCC(C)CC4)cc(C)c3c2)cc1	3%	-10%	?	2%	6%	-1%	·	·	·	·	·
CC(O)=C(C#N)C(=O)Nc1ccc(C(F)(F)F)cc1	·	·	·	·	3%	·	·	·	·	·	·
CCOC(=O)c1ccccc1NC(=O)c1ccc2c(Cl)c3c(nc2c1)CCC3	?	0%	9%	?	i	-7%	·	·	·	·	·
COc1ccc(CCN2CCC(CNC(=O)c3cnn(-c4ccccc4)c3C3CCN(C(=O)OC(C)(C)C)CC3)CC2)cc1	-10%	7%	?	16%	?	?	·	·	·	·	·
Cc1cn([C@@H]2O[C@H](CO)[C@@H](O)[C@H]2F)c(=O)[nH]c1=O	·	·	·	·	6%	·	·	·	·	·	·
NC(=O)Nc1cc(-c2cccc(F)c2)sc1C(=O)N[C@H]1CCCNC1	·	·	·	·	-21%	·	·	·	·	·	·
Oc1ccc([C@@H]2Oc3ccc(O)cc3[C@@H]3CCC[C@@H]32)cc1	·	·	·	·	12%	·	·	·	·	·	·
COc1ccc(Nc2nc3c(S(=O)(=O)c4ccccc4)nnn3c3ccsc23)cc1OC	2%	-5%	14%	-4%	-7%	-7%	·	·	·	·	·
CNC(=O)CN1CCC(Oc2cc3c(Nc4cccc(Cl)c4F)ncnc3cc2OC)CC1	·	·	·	·	-21%	·	·	·	·	·	·
CCOC(=O)N1CCN(Cc2nc3cc(NC(=O)c4ccc(F)cc4)ccc3n2C(C)C)CC1	-3%	?	?	-4%	-7%	?	·	·	·	·	·
CO[C@H]1C=CO[C@@]2(C)Oc3c(C)c(O)c4c(O)c(c(C=NN5CCN(C)CC5)c(O)c4c3C2=O)NC(=O)C(C)=CC=C[C@H](C)[C@H](O)[C@@H](C)[C@@H](O)[C@@H](C)[C@H](OC(C)=O)[C@H]1C	·	·	·	·	-6%[15.1 µM]	·	·	·	·	·	·
COc1cc(NC(=O)c2cc(-c3ccccc3O)no2)cc(OC)c1OC	?	9%	?	-7%	-37%	?	·	·	·	·	·
Cc1cc(OCC(=O)Nc2c(C(=O)c3ccccc3)oc3ccccc23)cc(C)c1Cl	17%	8%	8%	0%	6%	-10%	·	·	·	·	·
COc1ccc(OC)c(NC(=O)Cn2c(=O)c3cccn3c3ccccc32)c1	108%	9%	-2%	25%	14%	?	?	?	1%	-8%	-32%
O=C(NCc1ccccc1)[C@H](Cc1ccccc1)NC(=O)[C@@H]1O[C@@H]1C(=O)NCCc1ccc(O)cc1	·	·	·	·	-5%	·	·	·	·	·	·
